Most compounds without a hit are left out; they make up all but 2.9% or so of the library.
MEKK2mut PB1 HTS = signal of MEK5 binding to mutant human MEKK2 PB1 domain. bead flow cytometry, Alexa488-MEK5 binding to MEKK2 mutant. percent response, % at 10 µM. actives 0.35% (n = 290,000); in the data active means percent response above about 24%, passing the limit was not always enough
GRK2 inh = human GRK2 inhibition via aptamer displacement | P25098 | bead flow cytometry, FAM-aptamer displacement from GRK2 | inhibition of aptamer binding, % at 10 µM | actives 0.59% (n = 330,000) | AID 488847;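 active means inhibition of aptamer binding above 40%, roughly 3 SD of noise, on plates passing a quality check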;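 further: median bead fluorescence of bound FAM aptamer so fluorescent compounds give negative values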
B2AR ag = agonists of human beta-2 adrenergic receptor inducing internalization | actives 0.43% (n = 340,000) | P07550 | Am2.2-beta2AR cells, FAP receptor internalization, flow cytometry | response, % (test concentration not listed);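 active means response above a set limit, near 3 SD of response in nonfluorescent compounds, cut at about 42% in these data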
MEKK3 PB1 HTS = raises or lowers MEK5 binding to the human MEKK3 PB1 domain; Q99759; bead-based flow cytometry, Alexa488-MEK5 binding to MEKK3; actives lie on both sides; 0 = blocked by unlabeled MEK5, 100 = vehicle; binding response (% of control), % at 10 µM; actives 1.4% (n = 290,000); AID 1529;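 active means binding response more than 3 SD above or below the average of its plate-row segment, actives on both sides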;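 further: Alexa488 bead fluorescence after subtracting the streptavidin-only scavenger bead signal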
Target sequence (Q99759 whole entry, looked up, the tested form may be a part): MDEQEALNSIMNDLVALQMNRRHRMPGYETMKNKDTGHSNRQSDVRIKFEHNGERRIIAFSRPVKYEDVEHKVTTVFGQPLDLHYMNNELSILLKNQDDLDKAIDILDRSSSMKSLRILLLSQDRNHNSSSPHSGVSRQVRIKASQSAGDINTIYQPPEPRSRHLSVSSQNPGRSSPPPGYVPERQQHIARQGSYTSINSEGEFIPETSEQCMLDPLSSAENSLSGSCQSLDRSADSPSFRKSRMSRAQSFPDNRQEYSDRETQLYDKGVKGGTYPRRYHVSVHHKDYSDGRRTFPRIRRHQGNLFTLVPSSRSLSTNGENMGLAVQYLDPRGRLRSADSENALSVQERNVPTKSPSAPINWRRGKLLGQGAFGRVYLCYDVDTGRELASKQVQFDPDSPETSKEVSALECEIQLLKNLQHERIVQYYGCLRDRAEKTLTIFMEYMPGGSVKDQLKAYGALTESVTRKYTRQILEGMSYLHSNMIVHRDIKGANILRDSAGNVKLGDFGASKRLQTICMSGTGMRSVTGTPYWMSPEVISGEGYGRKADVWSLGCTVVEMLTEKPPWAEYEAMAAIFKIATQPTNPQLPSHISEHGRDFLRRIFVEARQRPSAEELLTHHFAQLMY
MEKK2 WT-MEK5 = raises or lowers MEK5 binding to wildtype human MEKK2 PB1 domain; AID 1531; binding response (% of control), % at 10 µM; bead flow cytometry, Alexa488-MEK5 binding to MEKK2 WT; actives lie on both sides; actives 1.1% (n = 290,000); in the data active means binding response below about 67% or above about 130%
MEKK2wt confirm = raises or lowers MEK5 binding to wildtype human MEKK2, retest; shares compounds with MEKK3 PB1 HTS; bead flow cytometry, Alexa488-MEK5 binding to MEKK2 WT; actives lie on both sides; binding response (% of control), % at 10 µM; actives 2.4% (n = 5,900); in the data active means binding response below about 16% or above about 210%; inactive means in between
MEKK2mut-MEK5 = signal of MEK5 binding to mutant human MEKK2, retest. AID 1893. bead flow cytometry, Alexa488-MEK5 binding to MEKK2 mutant. actives 2% (n = 5,900). shares compounds with MEKK3 PB1 HTS. percent response, % at 10 µM; in the data active means percent response mostly above about 71%, no sharp cut-off; inactive means mostly below about 38%;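 further: higher means compound restores mutant binding toward wildtype level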
MEKK3 confirm = confirmation of inhibitors of MEK5 binding to human MEKK3; shares compounds with MEKK3 PB1 HTS; bead flow cytometry, Alexa488-MEK5 binding to MEKK3; active compounds read low; binding response (% of control), % at 10 µM; actives 1.8% (n = 5,900);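 active means binding response below 72% of control, or above a set upper limit, though filed actives all read lower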;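 further: 100% = DMSO only wells and 0% = binding blocked by excess unlabeled MEK5; lower values mean stronger disruption of MEK5 binding to MEKK3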
The depositor's hits bear a star; [ ] = dose if it differs, or a comment.

What do the screens show for `COc1ccc(-c2cc3ccccc3n2CC(O)CN2CCC(C)CC2)cc1` (configuration not stated)?
MEKK2mut PB1 HTS: 16; GRK2 inh: 0; B2AR ag: 17; MEKK3 PB1 HTS: 99; MEKK2 WT-MEK5: 149*; MEKK2wt confirm: 152; MEKK2mut-MEK5: 34; MEKK3 confirm: 107

How did Cc1cccc(OCC(=O)N/N=C/c2ccccc2C(=O)O)c1 do in these assays?
MEKK2mut PB1 HTS: 1; GRK2 inh: 0; B2AR ag: 5; MEKK3 PB1 HTS: 132*; MEKK2 WT-MEK5: 114; MEKK2wt confirm: 104; MEKK2mut-MEK5: -1; MEKK3 confirm: 103

Results for COc1ccc(C(=O)NNC(=O)CCC(=O)NNC(=O)c2ccc(OC)cc2)cc1 ?
MEKK2mut PB1 HTS: 7; GRK2 inh: 1; B2AR ag: 4; MEKK3 PB1 HTS: 105; MEKK2 WT-MEK5: 105

What do the screens show for `CCN1CCN(Cc2ccc(NC(=O)c3ccc(C)c(NC(=O)C(=O)c4c[nH]c5ccccc45)c3)cc2C(F)(F)F)CC1`?
MEKK2mut PB1 HTS: 95*; GRK2 inh: 0; B2AR ag: 50*; MEKK3 PB1 HTS: 113; MEKK2 WT-MEK5: 301*; MEKK2wt confirm: 239*; MEKK2mut-MEK5: 172*; MEKK3 confirm: 113

Results for COc1cc(NC(=O)Cn2c(=O)n(CC3CCCO3)c(=O)c3ccccc32)cc(OC)c1 (configuration not stated) ?
MEKK2mut PB1 HTS: 0; GRK2 inh: 0; B2AR ag: 10; MEKK3 PB1 HTS: 138*; MEKK2 WT-MEK5: 113; MEKK2wt confirm: 116; MEKK2mut-MEK5: 14; MEKK3 confirm: 109

Results for O=C(CS(=O)(=O)c1ccccc1)N1CCc2ccccc21 ?
MEKK2mut PB1 HTS: 4; GRK2 inh: 0; B2AR ag: -7; MEKK3 PB1 HTS: 106; MEKK2 WT-MEK5: 102

Results for Cc1occc1-c1nnc(SCC(=O)N2CCOCC2)o1 ?
MEKK2mut PB1 HTS: -18; GRK2 inh: 0; B2AR ag: -8; MEKK3 PB1 HTS: 2.0*[inhibitor]; MEKK2 WT-MEK5: 3.0*[inhibitor]; MEKK2wt confirm: 102; MEKK2mut-MEK5: -1; MEKK3 confirm: 102

What do the screens show for `O=C1CCCN1C(=O)COc1ccccc1[N+](=O)[O-]`?
GRK2 inh: 0; B2AR ag: -4

What do the screens show for `COc1ccccc1N1C(=O)CC(Sc2ccccc2N)C1=O` (configuration not stated)?
MEKK2mut PB1 HTS: 5; GRK2 inh: 0; B2AR ag: -2; MEKK3 PB1 HTS: 99; MEKK2 WT-MEK5: 104

Results for Cc1cc(=O)c2c(C)ccc(C)c2[nH]1 ?
MEKK2mut PB1 HTS: -25; GRK2 inh: 0; B2AR ag: 9; MEKK3 PB1 HTS: 74*[inhibitor]; MEKK2 WT-MEK5: 85; MEKK2wt confirm: 103; MEKK2mut-MEK5: 2; MEKK3 confirm: 105

How did O=C(O)c1cccc(S(=O)(=O)N2CCN(S(=O)(=O)c3ccc4ccccc4c3)CC2)c1 do in these assays?
B2AR ag: 4

What do the screens show for `COc1ccc(CSc2nc3ccccc3c(=O)[nH]2)cc1F`?
MEKK2mut PB1 HTS: -23; GRK2 inh: 1; B2AR ag: 2; MEKK3 PB1 HTS: 6.0*[inhibitor]; MEKK2 WT-MEK5: 9.0*[inhibitor]; MEKK2wt confirm: 100; MEKK2mut-MEK5: 0; MEKK3 confirm: 104

How did COCC(=O)NCc1ccc2c(c1)cc(C)n2C do in these assays?
MEKK2mut PB1 HTS: -1; GRK2 inh: 20; B2AR ag: 3; MEKK3 PB1 HTS: 92; MEKK2 WT-MEK5: 92

How did CCCCCCN(C(=O)CCCCCN1C(=O)NC(c2ccc(-c3ccccc3)cc2)C(C(=O)OCc2ccccc2)=C1C)C(C(=O)NCCCC)c1ccc(O)cc1 (configuration not stated) do in these assays?
MEKK2mut PB1 HTS: -7; MEKK3 PB1 HTS: 91; MEKK2 WT-MEK5: 89

How did Cc1ccc(N2C(=O)[C@@H]3C(c4cccnc4)=NO[C@@H]3C2=O)c(C)c1 do in these assays?
MEKK2mut PB1 HTS: -7; GRK2 inh: 0; B2AR ag: 2; MEKK3 PB1 HTS: 97; MEKK2 WT-MEK5: 97

Results for COc1ccc(N2CCN(C(=O)NC3CCCCC3)CC2)cc1 ?
MEKK2mut PB1 HTS: -2; GRK2 inh: 2; B2AR ag: -5; MEKK3 PB1 HTS: 77*[inhibitor]; MEKK2 WT-MEK5: 99; MEKK2wt confirm: 104; MEKK2mut-MEK5: 1; MEKK3 confirm: 102

Results for O=C(NCc1ccco1)C1CC(c2ccc(Cl)c(Cl)c2)=NO1 (configuration not stated) ?
MEKK2mut PB1 HTS: -18; GRK2 inh: 2; B2AR ag: -13; MEKK3 PB1 HTS: 39*[inhibitor]; MEKK2 WT-MEK5: 42*[inhibitor]; MEKK2wt confirm: 103; MEKK2mut-MEK5: 4; MEKK3 confirm: 103

How did COc1cc2c(cc1NC(=O)Nc1cccc(C)c1)oc1ccccc12 do in these assays?
MEKK2mut PB1 HTS: 30*; GRK2 inh: 1; B2AR ag: 4; MEKK3 PB1 HTS: 106; MEKK2 WT-MEK5: 150*; MEKK2wt confirm: 6.0*[inhibitor]; MEKK2mut-MEK5: 41; MEKK3 confirm: 101

Results for CC(C)Cn1c(N)c(C(=O)COC(=O)c2c(O)c(Cl)cc(Cl)c2Cl)c(=O)n(C)c1=O ?
GRK2 inh: 4; B2AR ag: 12

How did Cc1ccc(CN2CCC(CNC(=O)c3ccc(NC(=O)C4=CSCCO4)cc3)CC2)cc1 do in these assays?
MEKK2mut PB1 HTS: 6; GRK2 inh: 0; B2AR ag: -2; MEKK3 PB1 HTS: 101; MEKK2 WT-MEK5: 120

What do the screens show for `NC(=S)NC(c1ccccc1)c1ccncc1` (configuration not stated)?
GRK2 inh: 1; B2AR ag: -2

Results for CC(C)c1cc(C(=O)Nc2cc(Cl)ccc2O)no1 ?
MEKK2mut PB1 HTS: -28; GRK2 inh: 3; B2AR ag: 6; MEKK3 PB1 HTS: 8.0*[inhibitor]; MEKK2 WT-MEK5: 13*[inhibitor]; MEKK2wt confirm: 105; MEKK2mut-MEK5: 5; MEKK3 confirm: 110

What do the screens show for `CC1(C)Cc2c(cnn2-c2ccccc2)C(NC(=O)CCCn2cncn2)C1` (configuration not stated)?
MEKK2mut PB1 HTS: 4; GRK2 inh: 0; B2AR ag: -4; MEKK3 PB1 HTS: 103; MEKK2 WT-MEK5: 107

What do the screens show for `CS(=O)(=O)N1N=C(c2cccs2)CC1c1ccccc1F` (configuration not stated)?
MEKK2mut PB1 HTS: 3; GRK2 inh: 2; B2AR ag: -4; MEKK3 PB1 HTS: 99; MEKK2 WT-MEK5: -4.0*[inhibitor]; MEKK2wt confirm: 102; MEKK2mut-MEK5: 6; MEKK3 confirm: 105

How did COc1ccccc1C(=O)Nc1ccc(S(=O)(=O)N2CCOCC2)cc1 do in these assays?
MEKK2mut PB1 HTS: 24*; GRK2 inh: 0; B2AR ag: 0; MEKK3 PB1 HTS: 107; MEKK2 WT-MEK5: 103; MEKK2wt confirm: 97; MEKK2mut-MEK5: 1; MEKK3 confirm: 105

Screening data from PubChem.
